Rows were chosen to be rich in hits. Some 20% of all compounds tested hit in one or more screens of this group.
Shiga toxin inh: A qHTS for Small Molecule Inhibitors of Shiga Toxin; Vero cells, Shiga toxin protein synthesis inhibition reporter; inhibition, % at 38.7 µM; hit rate 9.2% among 290,000; AID 2315, 2010; in the data active = inhibition mostly above about 28%, no sharp cut-off; inactive = mostly below about 43%; note: 0% is about no effect
Pf growth 48h: Primary qHTS for delayed death inhibitors of the malarial parasite plastid, 48 hour incubation. hit rate 5.9% among 310,000. Potency, µM (titrated, usually from 28.7 µM), for inactives: at the highest dose activity change, negative = inhibition, most hits filed as inhibitors. P. falciparum luciferase growth in erythrocytes, 48 h. AID 504832, 2011; note: potency is the fitted concentration of half-maximal effect; % is set by controls: 0 for no effect and ±100 for the full control effect
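Growth was read as firefly luciferase luminescence after a 48 h, 37 C, 5% CO2 exposure of compounds to reporter-bearing P. falciparum cultures (0.1% parasitemia, 2% hematocrit final) in Albumax-supplemented RPMI 1640.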
HCMV inh: qHTS Assay for inhibitors of the human cytomegalovirus (HCMV). HFF cells, HCMV-luciferase reporter, 72 h; active compounds read low. activity change, negative = inhibition, % at 57.5 µM. hit rate 4.5% among 410,000; in the data active = activity change below about -60%; inconclusive = no clear call, values can overlap the other calls; inactive = above about -39%; note: % is set by controls: 0 for no effect and ±100 for the full control effect
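Two-dose cell screen: HFF monolayers treated with compounds and infected with luciferase-expressing HCMV at 1 PFU/cell, 72 h at 37C, then lysed for luciferase measurement.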
Cycloheximide cs: Cycloheximide Counterscreen for Small Molecule Inhibitors of Shiga Toxin. cell reporter, cycloheximide protein synthesis inhibition counterscreen. max response, %. hit rate 12% among 300,000; in the data active = max response mostly above about 13%, no sharp cut-off; inactive = mostly below about 14%; note: read at 38.3 µM for the half of the compounds with a filed dose; 0% is about no effect
Pf growth 96h: Primary qHTS for delayed death inhibitors of the malarial parasite plastid, 96 hour incubation; AID 504834, 2011; Potency, µM (top dose mostly 28.7 µM), for inactives: top-dose activity change, negative = inhibition, usual class: inhibitors; P. falciparum luciferase reporter growth, 96 h; hit rate 6.9% among 320,000; note: potency is the fitted concentration of half-maximal effect; % is set by controls: 0 for no effect and ±100 for the full control effect
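P. falciparum expressing integrated firefly luciferase, in erythrocytes at 2% hematocrit, 0.05% parasitemia, incubated with compounds 96 h at 37 C, 5% CO2. Growth inhibition read as loss of luminescence; two-generation exposure targets delayed-death apicoplast inhibitors.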
* = called active by the depositor; [ ] = remark or other dose. Unless noted, calls come from the whole dose curve; as a rule, active = well fitted inhibition curve with a large enough effect; inconclusive = small, poorly fitted or top-dose-only effect, or another doubt; inactive = no such curve, though single readings can be large or run the other way.

CCOC(=O)c1c(NC(=O)CSc2nncs2)sc(C)c1C was read as Shiga toxin inh -20, Pf growth 48h 14%, HCMV inh -2, Cycloheximide cs -3 and Pf growth 96h 12%.
`Cc1cccc(/C=N\NC(=O)c2ccccc2-n2cccc2)c1` gave Shiga toxin inh 37, Pf growth 48h 11%, HCMV inh -26, Cycloheximide cs 21 and Pf growth 96h 10%.
Cc1ccc(C2=NOC3(CC(=O)N(c4ccccc4)C3=O)C2)cc1 (configuration not stated) was read as Shiga toxin inh -12, Pf growth 48h 53%, HCMV inh 47, Cycloheximide cs -1 and Pf growth 96h 30%.
Screening Cc1c(C(=O)/C=C/N(C)C)nnn1-c1ccc(Cl)cc1C#N returned Shiga toxin inh 8, Pf growth 48h inconclusive, HCMV inh 10, Cycloheximide cs 1 and Pf growth 96h inconclusive.
For CCOC(=O)C1=C(C)NC(C)=C(C(=O)OCC)C1C(=O)OCC(=O)NCCc1ccccc1 the results were HCMV inh -5.
COc1cc(OC)cc(C2=Nn3c(nnc3-c3cccc(OC)c3)SC2)c1 was read as Shiga toxin inh -2 and Cycloheximide cs 1.
`CCc1cccc2c(-c3csc(=NC)n3C)c[nH]c12` gave Shiga toxin inh 1, Pf growth 48h inconclusive, HCMV inh 10, Cycloheximide cs 9 and Pf growth 96h inconclusive.
For CCOc1ccc2ccccc2c1CNCCCN1CCOCC1 the results were HCMV inh 2.
Screening C=CCSc1cc(C)nc2c(-c3ccccc3)c(C)nn12 returned Shiga toxin inh 13, Pf growth 48h inconclusive, HCMV inh -38, Cycloheximide cs 25* and Pf growth 96h 10µM*.
Screening COc1ccccc1NC(=O)C1CCN(S(=O)(=O)c2ccc3c(c2)CC(C)N3C(C)=O)CC1 (configuration not stated) returned Shiga toxin inh -3, Pf growth 48h inconclusive, HCMV inh -18, Cycloheximide cs 5 and Pf growth 96h -25%.
O=C(O)/C=C/c1ccc(S(=O)(=O)Nc2ccccc2C(=O)Nc2ccc(F)cc2)cc1 was read as Shiga toxin inh -6, Pf growth 48h inconclusive, HCMV inh -29, Cycloheximide cs 5 and Pf growth 96h -5%.
Screening CCOc1ccc2oc(C(=O)N(C)CC(=O)Nc3ccc(OCC)c(OCC)c3)c(C)c2c1 returned Pf growth 48h inconclusive, HCMV inh 16 and Pf growth 96h 12µM*.
`COc1cccc(/C=N/Nc2ccc(C(=O)O)cc2)c1O` gave Shiga toxin inh -27, Pf growth 48h -56%, HCMV inh -95*, Cycloheximide cs -12 and Pf growth 96h -24%.
For O=C(O)c1ccccc1CSc1nc2ccccc2o1 the results were Shiga toxin inh 67*, Pf growth 48h 70%, HCMV inh 158, Cycloheximide cs 35* and Pf growth 96h 213%.
O=C(O)c1cccc(NC(=O)c2cc3cc(Br)cc(Br)c3oc2=O)c1 was read as HCMV inh 6.
COC(=O)c1[nH]c2c(c1C)C(=O)CC(c1ccc(OC)c(OC)c1)C2 (configuration not stated) was read as Shiga toxin inh 25, Cycloheximide cs -2 and Pf growth 96h 30%.
For O=C1NC[C@@H](CCCCN2C[C@H](Cc3ccc(O)cc3)N(CCc3ccccc3)C(=O)C2=O)N(Cc2ccccc2)C1=O the results were HCMV inh -11.
For Cc1ccc(N(CC(=O)Nc2ccccc2C(=O)NCc2ccco2)S(=O)(=O)c2ccccc2)cc1C the results were Shiga toxin inh 18, Pf growth 48h 10µM*, HCMV inh 5 and Cycloheximide cs 7.
For COC(=O)c1[nH]c2ccc(C)cc2c1NC(=O)C(C)N1CCN(C2CCCCC2)CC1 (configuration not stated) the results were Shiga toxin inh -4, Pf growth 48h inconclusive, HCMV inh -9, Cycloheximide cs -7 and Pf growth 96h 10µM*.
For CCOC(=O)c1ccc(-c2cccc(C(F)(F)F)c2)nc1C the results were Shiga toxin inh 37, Pf growth 48h 8%, HCMV inh -21, Cycloheximide cs 17* and Pf growth 96h 3%.
`Cc1ccnc(NC(=S)NC(=O)c2cncc(Br)c2)c1` gave Shiga toxin inh 6, Pf growth 48h 63%, HCMV inh -39, Cycloheximide cs 25* and Pf growth 96h 0%.
`Cc1cccc(C(=O)NCC(c2cccs2)S(=O)(=O)c2cccs2)c1` (configuration not stated) gave HCMV inh 9.
COc1ccc(NCC(=O)N/N=C/c2ccc3c(c2)OCCO3)cc1 was read as Shiga toxin inh 44, Pf growth 48h 27%, HCMV inh -16, Cycloheximide cs 22* and Pf growth 96h 0%.
Screening Fc1ccccc1/C=C1\CCCC2=C1NC(=S)NC2c1ccccc1F (configuration not stated) returned Shiga toxin inh -3, Pf growth 48h inconclusive, HCMV inh inconclusive, Cycloheximide cs -3 and Pf growth 96h -19%.
Screening Cc1ccccc1OCC(=O)Nc1ccc2nc(SCC(=O)N3CCOCC3)sc2c1 returned HCMV inh -78*.
For c1ccc(C2=NNC(=NCc3ccc4c(c3)OCO4)SC2)cc1 the results were Shiga toxin inh 80*, Pf growth 48h 12%, HCMV inh -32, Cycloheximide cs 18* and Pf growth 96h inconclusive.
Screening C/C(=N\NC(=O)c1ccc(-c2ccccc2)cc1)c1ccco1 returned Shiga toxin inh 42, Pf growth 48h inconclusive, HCMV inh inconclusive, Cycloheximide cs 16 and Pf growth 96h inconclusive.
Screening CCOC(=O)C1CCCN(C(=O)CSc2ccc(Br)cc2)C1 (configuration not stated) returned Shiga toxin inh 65*, Pf growth 48h 65%, Cycloheximide cs 42* and Pf growth 96h 22%.
`COc1cccc(CNC(=O)c2cc(S(=O)(=O)N3CCCCCC3)cn2C)c1` gave HCMV inh 9.
COc1ccc(NC(=S)Nc2ccccn2)cc1 was read as Shiga toxin inh 135*, Pf growth 48h 258%, HCMV inh 32, Cycloheximide cs 46* and Pf growth 96h 39%.
`COc1ccc(CNC(=O)c2cccc3c(-c4cccnc4)coc23)cc1OC` gave HCMV inh -86*.
CCCCSc1nc2c(cc1C#N)CCC2 was read as Shiga toxin inh 25, Pf growth 48h inconclusive, HCMV inh 15, Cycloheximide cs 12* and Pf growth 96h inconclusive.

Source: PubChem (National Center for Advancing Translational Sciences (NCATS))
